Assay results taken from PubChem BioAssay (NCI).
Where “and” joins values, the source holds several entries; their conditions need not be identical. Equal entries are not always repeated. About 83,000 compounds went through this panel and 20% of them were active in at least one assay; those are over-represented in the sample as a whole.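 Cell lines were cultured in 96-well plates, exposed to a single compound concentration, and assessed for percent growth 48 hours later.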 Values without a mark were called inactive. Calls of active or inactive are those of the source. Rule for the calls: active = growth percent below 10; inactive = the rest.

Tests used:
Test in all cases: NCI-60 one-dose screen, 48 h (100 = growth as untreated, 0 = no growth, -100 = all killed)
Settings in all cases: 10 µM unless noted
T-47D breast = test system: T-47D breast
BT-549 breast = test system: BT-549 breast
MDA-MB-435 melanoma = test system: MDA-MB-435 melanoma
SW-620 colon = test system: SW-620 colon
MCF7 breast = test system: MCF7 breast
HCT-116 colon = test system: HCT-116 colon
HCC-2998 colon = test system: HCC-2998 colon
KM12 colon = test system: KM12 colon
MDA-MB-468 breast = test system: MDA-MB-468 breast

| Structure (SMILES) | growth (T-47D breast) | growth (BT-549 breast) | growth (MDA-MB-435 melanoma) | growth (SW-620 colon) | growth (MCF7 breast) | growth (HCT-116 colon) | growth (HCC-2998 colon) | growth (KM12 colon) | growth (MDA-MB-468 breast) |
| --- | --- | --- | --- | --- | --- | --- | --- | --- | --- |
| Cc1ccc(Cc2cnc(NC(=O)c3ccc(/C=C4\SC(=S)N(C)C4=O)cc3)s2)cc1 | 23.9% | 37.9% | -18.7% (active) | 35.8% | 19.6% | 22.7% | 41.1% | 11.2% | 4.76% (active) |
| COc1cc(OC)c2c3nc4cc(C)c(C)cc4nc3n(CCN(C)C)c2c1 | 60.7% | 78.9% | 87.8% | 35.3% | -17.2% (active) | 39.5% | 77.1% | 84.7% | 65.6% |
| COc1ccc(C2=NN(c3ccccc3)C(c3ccc(OC)c(OCc4ccccc4)c3)C2)cc1OC (configuration not stated) | 84.4% | 107% | 97.2% | 101% | 84.9% | 74.8% | 107% | 97.7% | 101% |
| C=C1CC[C@@H]2[C@]3(C)COC(c4ccccc4)O[C@@H]3CC[C@@]2(C)[C@@H]1C/C=C1/C(=O)OCC1OC(C)=O (some centres not stated) | -45.1% (active) | -93.5% (active) | -29.3% (active) | -49.1% (active) | -56.7% (active) | -94.7% (active) | -76.2% (active) | -9.91% (active) | -89.8% (active) |
| CN(C)CCn1c2ccccc2c2nc3ccc([N+](=O)[O-])cc3nc21 | 14.3% | 12.5% | 22.3% | 12.2% | 12.4% | 0.47% (active) | 2.82% (active) | 1.62% (active) | -25.5% (active) |
| COc1ccc(C2(SCCNCc3cc(N(C)C)ccn3)c3ccccc3C=Cc3ccccc32)cc1 | 32.4% | 6.65% (active) | -33% (active) | 4.94% (active) | -5.08% (active) | 3.35% (active) | -30.1% (active) | 13.9% | -46.9% (active) |
| O=c1oc2ccccc2cc1-c1csc(N=Nc2c(O)[nH]c3ccc(Cl)cc23)n1 | 93.6% | 104% | 106% | 109% | 81.4% | 106% | 103% | 103% | 106% and 94.5% |
| CN(C)c1ccnc(NCCCSC(c2ccccc2)(c2ccccc2)c2ccccc2)c1 | 28% | 48.9% | 11.3% | 8.86% (active) | -35.8% (active) | -82.3% (active) | 12.2% | 46.7% | -34.9% (active) |
| O=C1NC(=O)c2c1c1c3cc(Br)ccc3[nH]c1c1oc3ccc(F)cc3c21 | -20.1% (active) | 15.1% | 33.7% | 3.59% (active) | -47.5% (active) | 0.579% (active) | -9.47% (active) | 15.1% | -51.8% (active) |
| O=C(NN1C(=O)/C(=C/C=C/c2ccc([N+](=O)[O-])o2)SC1=S)c1ccc(Cl)cc1 | -91.2% (active) | -91.1% (active) | -86.2% (active) | -80.9% (active) | -60% (active) | -76.1% (active) | -96.2% (active) | -93% (active) | -85.9% (active) |
| COc1ccc2c(c1)C(=N/N=C(\C)c1ccc(OC)c(S(N)(=O)=O)c1)C(=O)N2 | 87% | 59% | 96.1% | 93.9% | 90.3% | 88.6% | 111% | 97.5% | 78.6% |
| CN1CCN(/C(=N\c2sc(-c3ccccc3)nc2-c2ccccc2)c2ccccc2)CC1 | 76.2% | 77.5% | 79.7% | 79.5% | 75.1% | 54.4% | 77.5% | 24.5% | 71.6% |
| O=[N+]([O-])c1ccc(/C=C/c2nc3ccccc3n3c(=S)[nH]nc23)cc1 | 67.5% | 59.1% | 82.8% | 87.3% | 51.2% | 70.6% | 93.4% | 79.3% | 66.5% |
| S=C(NCCc1ccccc1)Nc1ccc(OCc2nc3ccccc3[nH]2)cc1 | 103% | 109% | 105% | 107% | 95.3% | 103% | 114% | 103% | 99.5% |
| COc1cc(C2CC(c3cc(OC)c(OC)c(OC)c3)=NN2C(C)=O)ccc1OCc1ccc(F)cc1 (configuration not stated) | 24.8% | 44.9% | 62.5% | 58.5% | 34.7% | 31.5% | 86% | 57.1% | 47.1% |
| COc1ccc(C(=O)/C=C/c2ccc(OC)c(OCc3ccccc3)c2)cc1OC | 15.7% | -15.5% (active) | 22.7% | 9.63% (active) | 7.12% (active) | 10.7% | 12.6% | 8.98% (active) | 1.46% (active) |
| Cc1ccc(S(=O)(=O)c2nc(S(=O)(=O)c3ccc(C)cc3)c(N3CCC(O)CC3)s2)cc1 | 60.1% | 49.5% | 16.8% | 44.7% | 43.4% | 53.7% | 90.6% | 72.6% | -20.7% (active) |
| C=C1CC[C@@H]2[C@]3(C)COC(c4ccco4)O[C@@H]3CC[C@@]2(C)[C@@H]1C/C=C1/C(=O)OCC1OC(C)=O (some centres not stated) | 45.5% | -4.43% (active) | 31.9% | -8.09% (active) | 13.4% | -52% (active) | 31.8% | 52.4% | -2.37% (active) |
| Cc1ccc(NC(=O)[C@]23CCC(C)(C)CC2C2=CCC4[C@@]5(C)C[C@@H](O)[C@H](O)[C@@](C)(CO)C5CC[C@@]4(C)[C@]2(C)CC3)cc1 (some centres not stated) | 10.4% | 0.29% (active) | 26.2% | 40.1% | 4.26% (active) | 6.55% (active) | -6.83% (active) | -22.3% (active) | 0.813% (active) |
| COc1cc2oc(-c3cccc(C(=O)Nc4ccc(Cl)cc4)c3)cc(=O)c2c(OCCNC(=O)[C@@H](N)CCC(=O)O)c1OC | 73.7% | 84.5% | 88.6% | 106% | 61% | 58.7% | 115% | 93.2% | 74.5% |
| CCS(=O)(=O)N1CCCC(C(=O)Nc2nc3ccc(NC(=O)c4ccc(F)c(OC)c4F)cc3s2)C1 (configuration not stated) | 7.96% (active) | 13.2% | 53.8% | 88.7% | 30.1% | 41% | 86.9% | 61.6% | 7.13% (active) |
| COc1c(F)ccc(C(=O)Nc2ccc3nc(NC(=O)C4CCCN(S(=O)(=O)c5ccc(Br)s5)C4)sc3c2)c1F (configuration not stated) | 53.1% | 75.5% | 84.1% | 100% | 53.8% | 65.4% | 98.7% | 75% | 83.7% |
| CC(C)c1sc(NC(=O)c2cc(NC(=O)c3cc(NC(=O)c4cscn4)cn3C)cn2C)nc1C(=O)NCCCN(C)C | 13% | -7.36% (active) | 2.17% (active) | 20.5% | 24.5% | -79.5% (active) | -74.9% (active) | 59.2% | -62.7% (active) |
| COC1=C[C@]23CCC(=O)N2CCc2cc4c(cc2[C@@H]3[C@@H]1OC(=O)[C@H](C)O)OCO4 | 42.4% | 2.51% (active) | 34.6% | 13.6% | -5.57% (active) | 1.88% (active) | -29.9% (active) | 18.9% | -17% (active) |
| CN(C)c1ccnc(CNCCSC2(c3ccc(C(F)(F)F)cc3)c3ccccc3CCc3ccccc32)c1 | -55.8% (active) | -15.2% (active) | -80.6% (active) | -66% (active) | -72% (active) | -82.5% (active) | -91.6% (active) | -66.3% (active) | -87.6% (active) |
| COc1cc2oc(-c3cccc(C(=O)Nc4ccc(Cl)cc4)c3)cc(=O)c2c(OCCNC(=O)[C@H](CCC(=O)OC(C)(C)C)NC(=O)OC(C)(C)C)c1OC | 78.7% | 100% | 100% | 112% | 83% | 95.6% | 118% | 102% | 105% |
| COc1ccc(NC(=O)Cn2c(O)c(N=Nc3ccc(S(N)(=O)=O)cc3)c3ccccc32)cc1 | 66.5% | 15.8% | 53% | 25.2% | 31.2% | 3.37% (active) | 18% | 26.3% | 22.3% |
| COc1ccc(/C=C/c2nc3ccccc3nc2Nc2cccc(C)c2)cc1 | 77.7% | 99.9% | 98.3% | 95.3% | 67.3% | 87.3% | 116% | 97.2% | 101% |
